Data taken from PubChem BioAssay (EPA / NIEHS).
The source made the active and inactive calls. How the source made its calls: active means hit-call score of the fitted dose curve at least 0.9, where 1 is the maximum; inactive means score below 0.9.

What was measured:
Conditions in all cases: mRNA level, 48 h; actives raise or lower the signal
[1] = read-out: Phosphatase and tensin (PTEN), PTEN (gene 5728); assay: LTEA_HepaRG_PTEN: Life Technologies and Expression Analysis (LTEA) Assay for Phosphatase and tensin (PTEN) using HepaRG (AID 2283523)
Procedure, shortened: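 HepaRG cells, 48 h after plating, exposed in duplicate for 48 h in serum-free induction medium to 8 half-log concentrations up to 100 uM (0.5% DMSO). PTEN mRNA by qRT-PCR, normalized to ACTB, GAPDH, POLR2A; bidirectional fit versus DMSO.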

[2] = read-out: solute carrier (SLC22A1), SLC22A1 (gene 6580); assay: LTEA_HepaRG_SLC22A1: Life Technologies and Expression Analysis (LTEA) Assay for solute carrier (SLC22A1) using HepaRG (AID 2283524)
Procedure, shortened: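 Differentiated human HepaRG cells in serum-free induction medium, exposed 48 h in duplicate to 8-point half-log series from 100 µM top in 0.5% DMSO. SLC22A1 mRNA by TaqMan qRT-PCR normalized to ACTB, GAPDH, POLR2A; bidirectional fit versus DMSO.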

[3] = read-out: Pyruvate Dehydrogenase Kinase 4 (PDK4), PDK4 (gene 5166); assay: LTEA_HepaRG_PDK4: Life Technologies and Expression Analysis (LTEA) Assay for Pyruvate Dehydrogenase Kinase 4 (PDK4) using HepaRG (AID 2283525)
Procedure, shortened: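 HepaRG cells plated 48 h, then switched to serum-free induction medium and exposed in duplicate for 48 h to 8 half-log concentrations from 100 uM in 0.5% DMSO. PDK4 mRNA measured by qRT-PCR, normalized to ACTB, GAPDH and POLR2A; bidirectional fit versus DMSO.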

[4] = read-out: Nuclear factor erythroid 2-related factor 2 (Homo sapiens) (UniProt Q16236); assay: LTEA_HepaRG_NFE2L2: Life Technologies and Expression Analysis (LTEA) Assay for Nuclear factor erythroid 2-related factor 2 (NFE2L2) Transcription Factor using HepaRG (AID 2283527)
Procedure, shortened: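 Differentiated human HepaRG cells, serum-free induction medium, exposed 48 h in duplicate to eight half-log concentrations up to 100 uM in 0.5% DMSO. NFE2L2 mRNA by Fluidigm TaqMan qRT-PCR, normalised to ACTB, GAPDH, POLR2A; bidirectional change versus DMSO.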

[5] = read-out: succinate dehydrogenase complex iron sulfur subunit B (SDHB), SDHB (gene 6390); assay: LTEA_HepaRG_SDHB: Life Technologies and Expression Analysis (LTEA) Assay for succinate dehydrogenase complex iron sulfur subunit B (SDHB) using HepaRG (AID 2283528)
Procedure, shortened: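 Readout is SDHB transcript level by qRT-PCR, normalised to three housekeeping genes and fitted bidirectionally against 0.5% DMSO vehicle. Human HepaRG cells were treated for 48 h at up to 100 uM.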

[6] = read-out: solute carrier (SLCO1B1), SLCO1B1 (gene 10599); assay: LTEA_HepaRG_SLCO1B1: Life Technologies and Expression Analysis (LTEA) Assay for solute carrier (SLCO1B1) using HepaRG (AID 2283530)
Procedure, shortened: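 SLCO1B1 transcript levels were quantified by TaqMan qRT-PCR using three housekeeping genes for normalization. This followed 48 h chemical exposure (100 uM top, half-log, 8 points, 0.5% DMSO) of HepaRG liver cells, with gain or loss fitted relative to DMSO.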

[7] = read-out: sulfotransferase 2A1 (SULT2A1), SULT2A1 (gene 6822); assay: LTEA_HepaRG_SULT2A1: Life Technologies and Expression Analysis (LTEA) Assay for sulfotransferase 2A1 (SULT2A1) using HepaRG (AID 2283531)
Procedure, shortened: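 Expression change of SULT2A1, by qRT-PCR with three housekeeping-gene normalization, was scored bidirectionally versus DMSO. Cells: differentiated HepaRG, dosed in duplicate for 48 h across 8 points, highest 100 µM, half-log dilution, 0.5% DMSO.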

[8] = read-out: Transforming Growth Factor (TGFA), TGFA (gene 7039); assay: LTEA_HepaRG_TGFA: Life Technologies and Expression Analysis (LTEA) Assay for Transforming Growth Factor (TGFA) using HepaRG (AID 2283532)
Procedure, shortened: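 Differentiated HepaRG cells exposed 48 hours in serum-free induction medium, 0.5% DMSO vehicle, 8-point half-log series from 100 uM, in duplicate. TGFA mRNA by TaqMan qRT-PCR, normalised to ACTB, GAPDH, POLR2A; bidirectional fit versus DMSO.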

[9] = read-out: Signal transducer and activator of transcription 3 (Homo sapiens) (UniProt P40763); assay: LTEA_HepaRG_STAT3: Life Technologies and Expression Analysis (LTEA) Assay for Signal transducer and activator of transcription (STAT3) using HepaRG (AID 2283529)
Procedure, shortened: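 Differentiated HepaRG cells, serum-free induction medium, dosed 48 h in duplicate, 8 half-log concentrations from 100 uM in 0.5% DMSO. STAT3 mRNA by qRT-PCR, normalised to ACTB, GAPDH, POLR2A; bidirectional fit versus DMSO.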

[10] = read-out: NAD(P)H dehydrogenase [quinone] 1 (NQO1), NQO1 (gene 1728); assay: LTEA_HepaRG_NQO1: Life Technologies and Expression Analysis (LTEA) Assay for NAD(P)H dehydrogenase [quinone] 1 (NQO1) using HepaRG (AID 2283526)
Procedure, shortened: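 Human HepaRG hepatic cells received chemicals for 48 h in serum-free induction medium with 0.5% DMSO, up to 100 uM. Expression was assessed by TaqMan qRT-PCR against housekeeping controls and fitted bidirectionally against DMSO.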

Measured: AC50

Chain of Nuclear factor erythroid 2-related factor 2 (Homo sapiens) (Q16236 whole entry, looked up): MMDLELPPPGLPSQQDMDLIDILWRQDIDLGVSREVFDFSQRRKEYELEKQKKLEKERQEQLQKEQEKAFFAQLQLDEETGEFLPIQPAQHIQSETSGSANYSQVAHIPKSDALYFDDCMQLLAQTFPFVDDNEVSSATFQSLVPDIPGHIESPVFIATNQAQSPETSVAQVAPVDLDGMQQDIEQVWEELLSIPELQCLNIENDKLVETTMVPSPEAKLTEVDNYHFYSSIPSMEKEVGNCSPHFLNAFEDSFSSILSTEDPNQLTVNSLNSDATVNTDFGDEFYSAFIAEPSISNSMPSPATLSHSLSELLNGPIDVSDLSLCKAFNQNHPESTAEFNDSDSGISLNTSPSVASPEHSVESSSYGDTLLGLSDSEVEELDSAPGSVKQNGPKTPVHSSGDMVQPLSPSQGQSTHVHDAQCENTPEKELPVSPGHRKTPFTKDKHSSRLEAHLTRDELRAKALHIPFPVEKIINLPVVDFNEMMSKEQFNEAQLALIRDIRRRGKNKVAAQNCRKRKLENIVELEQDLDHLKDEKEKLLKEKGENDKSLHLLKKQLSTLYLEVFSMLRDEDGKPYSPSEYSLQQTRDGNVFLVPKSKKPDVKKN
Chain of Signal transducer and activator of transcription 3 (Homo sapiens) (P40763 whole entry, looked up): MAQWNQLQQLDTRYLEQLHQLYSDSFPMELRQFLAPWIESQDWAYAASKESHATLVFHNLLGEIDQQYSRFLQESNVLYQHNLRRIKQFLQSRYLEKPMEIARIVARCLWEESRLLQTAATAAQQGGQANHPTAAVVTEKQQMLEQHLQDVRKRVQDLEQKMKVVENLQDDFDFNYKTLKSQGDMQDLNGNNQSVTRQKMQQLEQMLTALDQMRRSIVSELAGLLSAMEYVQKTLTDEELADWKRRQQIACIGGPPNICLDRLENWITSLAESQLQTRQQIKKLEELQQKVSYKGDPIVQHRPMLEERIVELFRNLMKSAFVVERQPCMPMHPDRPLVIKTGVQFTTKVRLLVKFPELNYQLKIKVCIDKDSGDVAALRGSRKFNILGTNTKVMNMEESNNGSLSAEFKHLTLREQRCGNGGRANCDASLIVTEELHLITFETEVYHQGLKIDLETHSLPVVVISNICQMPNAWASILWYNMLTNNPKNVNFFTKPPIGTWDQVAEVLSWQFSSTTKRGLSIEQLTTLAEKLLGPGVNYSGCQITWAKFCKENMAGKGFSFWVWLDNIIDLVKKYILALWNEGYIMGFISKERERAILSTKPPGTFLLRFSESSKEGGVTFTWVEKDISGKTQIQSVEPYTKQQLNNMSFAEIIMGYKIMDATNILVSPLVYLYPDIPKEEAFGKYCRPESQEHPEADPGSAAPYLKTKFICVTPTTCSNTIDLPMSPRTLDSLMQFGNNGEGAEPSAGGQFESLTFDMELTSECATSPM

O=C1NC(=O)C(c2ccccc2)(c2ccccc2)N1
active: [7] 50 µM
not listed: [9] | [10]
inactive: all other assays above

O=C(O)CN(CC(=O)O)CC(=O)O
not listed: [7] | [10]
inactive: all other assays above

CCCCCCC(C=O)=Cc1ccccc1
not listed: [7] | [9] | [10]
inactive: all other assays above

O=Cc1ccccc1C=O
not listed: [9] | [10]
inactive: all other assays above

O=C1O[C@H]([C@H](O)CO)C(O)=C1O
inactive: [1] | [2] | [4] | [5] | [7] | [8]

CC(=O)S[C@H](C(=O)N[C@H]1Cc2ccccc2[C@H]2CCC[C@@H](C(=O)O)N2C1=O)C(C)C
not listed: [9] | [10]
inactive: all other assays above

CCc1cc(C2=C(C(=O)O)N(c3ccccc3C(F)(F)F)S(=O)(=O)c3ccccc32)cc2c1OCO2
inactive: [1] | [10] | [5] | [9]
active: [3] 50 µM | [4] 50 µM | [6] 50 µM | [8] 79.1 µM

CCCCCCCCCCCCCCOS(=O)(=O)O
inactive: [1] | [4] | [5] | [6] | [8]
active: [2] 80.6 µM | [3] 49.6 µM

CCCCc1nc2cccnc2n1Cc1ccc(-c2ccccc2-c2nnn[nH]2)cc1
inactive: [1] | [4] | [5] | [6] | [8]
active: [2] 65.5 µM | [3] 28.6 µM

O=C(O)CC(O)(CC(=O)O)C(=O)O
not listed: [7] | [9] | [10]
inactive: all other assays above

O=C(N[C@@H](c1ccccc1)[C@@H]1CCCCN1)c1cccc(C(F)(F)F)c1Cl
inactive: [8]
active: [1] 75.2 µM | [2] 40.5 µM | [3] 50 µM | [4] 83.8 µM | [5] 91.4 µM | [6] 37.1 µM

CCCCC(CC)COC(=O)CCCCCCCC(=O)OCC(CC)CCCC (configuration not stated)
not listed: [2] | [9] | [10]
inactive: all other assays above

Cc1c(C)c2c(c(C)c1O)CCC(C)(COc1ccc(CC3SC(=O)NC3=O)cc1)O2 (configuration not stated)
active: [6] 24.7 µM
not listed: [2] | [7]
inactive: all other assays above

Cc1ccc(-c2cc(C(F)(F)F)nn2-c2ccc(S(N)(=O)=O)cc2)cc1
active: [2] 55.9 µM | [4] 62.7 µM | [7] 83.6 µM | [8] 73.1 µM
inactive: [1] | [3] | [5] | [6]

CN(C)CCCN1c2ccccc2Sc2ccc(Cl)cc21
active: [1] 78 µM | [2] 79.4 µM | [4] 82.4 µM | [7] 82.7 µM
inactive: [3] | [6] | [8]

COc1ccc(OC(F)(F)F)cc1CN[C@H]1CCCN[C@H]1c1ccccc1
active: [2] 50 µM | [4] 14.7 µM | [9] 73.4 µM
not listed: [1] | [7]
inactive: all other assays above

CC(=O)O[C@]1(C(C)=O)CC[C@H]2[C@@H]3C=C(Cl)C4=CC(=O)[C@@H]5C[C@@H]5[C@]4(C)[C@H]3CC[C@@]21C
active: [2] 50 µM | [4] 81.2 µM | [9] 50 µM | [6] 76.8 µM
inactive: [1] | [3] | [5] | [8]

CC(=O)[C@@]1(O)CC[C@H]2[C@@H]3CCC4=CC(=O)CC[C@]4(C)[C@H]3CC[C@@]21C
not listed: [5] | [10]
inactive: all other assays above

CC(=O)O
not listed: [9] | [10]
inactive: all other assays above

CC(COCC(C)OC(=O)c1ccccc1)OC(=O)c1ccccc1 (configuration not stated)
not listed: [7] | [9] | [10]
inactive: all other assays above

Nc1nc(=S)c2[nH]cnc2[nH]1
inactive: [1] | [3] | [10] | [5] | [8]
active: [4] 26.6 µM | [6] 11.4 µM

CCCCC(CC)CO (configuration not stated)
not listed: [7] | [10]
inactive: all other assays above

COC(=O)CCCC(=O)OC
not listed: [2] | [7] | [10]
inactive: all other assays above

OCC(CO)n1cnc(-c2ccc(F)cc2)c1-c1ccnc(Oc2ccccc2)n1
active: [4] 33.8 µM
not listed: [9] | [10]
inactive: all other assays above

CCCCCCC(CCCCCCCCCCC(=O)OCC(COC(C)=O)OC(C)=O)OC(C)=O (configuration not stated)
not listed: [7] | [9] | [10]
inactive: all other assays above
